Most compounds without a hit are left out; they make up all but 19% or so of the library.
TDP1 cell CPT: DT40-hTDP1 cell growth loss with CPT. Potency, µM (titrated, usually from 46.2 µM), hits mostly inhibitors. 420,000 tested, 12% active. AID 686979. chicken DT40 Tdp1-/-;hTDP1 cells + 20 nM CPT, ATP luminescence, 48 h; note: nearly all actives have a fitted effect of over 55% in size
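Chicken DT40 Tdp1-/- cells complemented with human TDP1, 400 cells/well, exposed to compounds plus 20 nM camptothecin for at least 48 h at 37 C; viability read as ATP content by CellTiter-Glo luminescence.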
DT40 TDP1 no CPT: qHTS for Inhibitors of human tyrosyl-DNA phosphodiesterase 1 (TDP1): qHTS in cells in absence of CPT; 420,000 tested, 15% active; DT40 Tdp1-/- hTDP1 cells, no CPT, ATP luminescence, 48 h; AID 686978, 2013; Potency, µM (doses to about 46.2 µM), most hits filed as inhibitors; note: nearly all actives have a fitted effect of over 55% in size
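A cellular qHTS used chicken DT40 cells lacking endogenous Tdp1 but carrying stably transfected human TDP1. Compounds were applied without camptothecin, and cell growth kinetics were judged by ATP-dependent luminescence after ≥48 hr.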
HT1080NT lethal: kills 2HG-producing HT-1080-NT fibrosarcoma cells. HT-1080-NT fibrosarcoma viability, CellTiter-Glo ATP luminescence, 48 h. Potency, µM (highest dose often 46.1 µM), actives largely listed as cytotoxic. 360,000 tested, 1.6% active;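 note: NT is the 2HG producing partner of a matched IDH1 knockdown line; nearly all actives have a fitted effect of over 55% in size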
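Viability by CellTiter-Glo luminescence after 48 h compound exposure at 37C of HT-1080-NT cells (750/well, RPMI, 5% FBS). % activity scaled between DMSO wells and medium-only wells, then curve-fitted and categorized by curve class.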
HT1080 IDH1KD tx: HT-1080 IDH1 knockdown cell toxicity (counter line) | HT-1080 IDH1 knockdown viability, ATP luminescence, 48 h | 360,000 tested, 2% active | Potency, µM (series often up to 46.1 µM), most hits filed as cytotoxic
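Luminescent ATP read-out (CellTiter-Glo, 10 min at room temperature) after 48 h compound exposure at 37 °C gave viability of IDH1-knockdown HT-1080 cells. Activity was normalised to DMSO and cell-free wells, then fitted as concentration-response curves.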
IL1B secr inh: blocks inflammasome-driven IL-1 beta release; THP-1 LPS/ATP IL-1B secretion, AlphaLISA, 16 h; stronger effect = lower value; activity change, % at 57.5 µM; 360,000 tested, 4.7% active; in the data active = activity change below about -50%; inconclusive = mostly about -30% to -49%
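THP-1 cells pretreated 1 hr with compounds (up to 57.5 uM final), then stimulated with LPS (250 ng/mL final) plus ATP (1.25 mM final); secreted IL-1B measured by AlphaLISA after 16 hr, decreased signal indicating inhibition.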
A number is an active result; 0 = inactive; ? = inconclusive; - = no result shown; [ ] = another dose, or the depositor's remark. Unless noted, calls come from the whole dose curve; as a rule, active = well fitted curve in the direction sought with a large enough effect; inconclusive = small, poorly fitted or top-dose-only effect, or another doubt; inactive = no such curve, though single readings can be large; an effect the other way counts as inactive or inconclusive.

SMILES	TDP1 cell CPT	DT40 TDP1 no CPT	HT1080NT lethal	HT1080 IDH1KD tx	IL1B secr inh
Cc1c(C)c2cc(Cl)c(O)c(CN3CCN(C)CC3)c2oc1=O	0	0	?	0	0
Cc1cccc(NC(=O)Cn2ncc3c4ccccc4n(Cc4ccccc4)c3c2=O)c1C	?	23.1µM	-	-	-
CCOc1ccccc1OCCCC(=O)NNC(=O)c1ccc(F)cc1	0	0	0	0	0
O=C(N/N=C/C=C/c1ccccc1)c1cccnc1	20.6µM	?	0	0	0
O=C(CCc1nnc(C2(c3ccc(Cl)cc3)CCC2)o1)N1CCCC(O)C1 (centres undefined)	0	0	0	0	0
CCc1noc(C)c1C(=O)Nc1cc(S(=O)(=O)N2CCOCC2)ccc1N1CCN(CC)CC1	0	0	0	0	0
CC1CCC(NC(=O)c2ccc3c(c2)N(Cc2cccc(Cl)c2)C(=O)c2ccccc2S3=O)CC1 (centres undefined)	0	0	-	-	-
COc1ccc(CCNS(=O)(=O)c2ccc3c(c2)NC(=O)CCS3)cc1OC	12µM	?	0	?	0
CC(=O)c1cccc(CN(C)CC2CCCN(CCc3ccccc3C)C2)c1 (centres undefined)	16µM	?	0	0	0
CCN(Cc1ccccc1)C(=O)c1ccc(N(C)S(=O)(=O)c2ccc(C)cc2)cc1	18µM	15µM	0	0	0
CCN(CC)C(=O)C1=C(C)N(Cc2ccccc2)C(=O)C(CC(=O)NCc2cccc3ccccc23)C1 (centres undefined)	?	18.4µM	0	0	0
CCOc1cc(C=C(C(=O)OC)C(=O)OC)ccc1OCc1ccc([N+](=O)[O-])cc1	6.51µM	11.6µM	5.8µM	7.31µM	-118.2
Cc1cc(C)cc(Nc2cc(C(=O)NCc3ccccc3)c3ccccc3n2)c1	23.1µM	20.6µM	-	-	-
COc1ccc(C(=O)NCC(=O)NCC(=O)OCC(=O)C(C)(C)C)cc1	0	0	0	0	0
O=C(O)C1(Nc2ccc(Br)cc2)CCCC1	0	0	0	0	0
N/C(=N\c1nc2c(c(=O)[nH]1)CCCC2)Nc1ccccc1	0	?	0	0	0
O=C(C1CCCCC1)N1C[C@@H](O)[C@H](n2cc(-c3ccc(F)cc3)nn2)C[C@@H]1c1ccc(Cl)cc1	?	?	?	?	0
COc1ccccc1N(C(=O)c1ccncc1)c1nc(-c2ccc([N+](=O)[O-])cc2)cs1	16µM	16µM	0	0	0
C[C@@H]1CN([C@@H](C)CO)C(=O)CCCn2nncc2CO[C@H]1CN(C)S(=O)(=O)c1ccc(F)cc1	0	?	0	0	0
COc1ccc(S(=O)(=O)N2CCN(c3ccccc3OC)CC2)cc1-c1noc(C)n1	0	0	-	-	-
C=C(C(=O)c1ccccc1)C(c1ccccc1)C(C)C(=O)c1ccccc1 (centres undefined)	?	?	?	?	-97
COc1ccccc1N(CC(=O)NCCSCc1ccccc1Cl)S(C)(=O)=O	?	?	0	0	0
COc1ccc(C(=O)Nc2ccccc2C(=O)NC(Cc2ccc(O)cc2)C(=O)NNC(=O)c2ccncc2)cc1 (centres undefined)	0	0	0	0	0
Cc1cc(C)c(OCC(O)CN2CCN(c3ccccn3)CC2)c(C)c1 (centres undefined)	0	0	0	0	0
COc1ccc(C(=O)NNC(=S)NC(=O)c2ccc(OC)cc2)cc1	16µM	?	?	?	0
SMILES	TDP1 cell CPT	DT40 TDP1 no CPT	HT1080NT lethal	HT1080 IDH1KD tx	IL1B secr inh
COc1ccc(C(=O)NCCN2Cc3cc(C)ccc3OC(C)C2)c(OC)n1 (centres undefined)	0[9.04 µM]	0	-	-	-
CS(=O)(=O)N1CCC[C@@]2(CCN(C(=O)Nc3ccccc3)C2)C1	0	0	-	-	-
Cc1nc2ccc(S(=O)(=O)N(CC(=O)Nc3ccc(Cl)cc3)Cc3ccccc3)cc2s1	?	15µM	-	-	-
COc1cc(C(C(=O)NC2CCCC2)N(C(=O)c2snc(C(N)=O)c2N)c2ccccc2)cc(OC)c1OC (centres undefined)	0	?	0	0	0
CCC(C)(C)n1nnnc1CN(Cc1cc2cc(OC)ccc2[nH]c1=O)C1CCCC1	?	?	0	0	-53.3
COc1ccccc1CNC(=O)Cn1c(=O)oc2cc(S(=O)(=O)N3CCCC3)ccc21	13µM	29µM	0	0	0
c1ccc(NC2=NCCCCS2)cc1	0	0	0	0	0
Cc1ccc(S(=O)(=O)N2CCN(c3ncnc4scc(-c5ccccc5)c34)CC2)cc1	?	23µM	0	0	0
Cc1ccc(F)cc1C(=O)N1CCCC(c2cc(C(=O)NCc3ccc(F)cc3)no2)C1 (centres undefined)	?	14.6µM	0	0	?
O=C(NCc1ccco1)c1sc(=S)n2c1[nH]c(=O)c1ccccc12	0	?	0	?	-59.2
CCCCNC(=O)C1(C)CCC(=O)N1C1CC1 (centres undefined)	0	0	0	0	0
Cc1cccc(NC(=O)c2nc[nH]c2C(=O)NCCCCNC(=O)c2[nH]cnc2C(=O)Nc2cccc(C)c2)c1	14.6µM	20.6µM	0	0	0
Cc1ccc(NC(=O)C2CC(O)CN2C(=O)OCc2ccccc2)cc1C (centres undefined)	0	0	0	0	0
COc1ccc(NCC(=O)n2c(C)c(C)c3ccccc32)cc1OC	0	?	0	0	0
Cc1nc(-c2ccc(NC(=O)C(C)(C)C)cc2)c(-c2ccccc2)o1	?	16.4µM	0	0	0
Nc1nc(SCC(=O)Nc2ccccc2C(F)(F)F)[nH]c(=O)c1-c1ccccc1	0	0	0	0	0
Cc1ccc(NC(=O)c2cc3nc(-c4ccc5c(c4)OCO5)cc(C(F)(F)F)n3n2)cc1Cl	0	0	-	-	-
CC(=O)c1ccc(S(=O)(=O)NC2CC(=O)N(c3ccc(Cl)cc3)C2)cc1 (centres undefined)	?	13µM	0	0	0
COc1cccc(-n2cc(CNCc3cn(C)nc3-c3ccccc3F)cn2)c1	?	26µM	0	?	0
Cc1cc(CN2CCN(CC(=O)Nc3cc(Cl)ccc3-n3cncn3)CC2)no1	0	0	0	0	0
COc1ccccc1C1(CC(=O)N2CCCCC2)CCOC(C(C)C)C1 (centres undefined)	23µM	23µM	0	0	0
CC(=O)Nc1ccc(Nc2nc3ccccc3nc2NS(=O)(=O)c2ccc(Cl)c([N+](=O)[O-])c2)cc1	7.3µM	5.8µM	0	0	-108
CC(C)(C)n1nnnc1C(c1ccc(Cl)cc1)N(Cc1cccnc1)Cc1ccco1 (centres undefined)	18.4µM	0	?	?	0
O=C(CSc1ccccc1)Nc1nccs1	0	0	0	0	0
CCN(CC)CCCN(C(=O)c1ccc(OC)cc1)c1nc(-c2ccc(OC)cc2)cs1	?	?	23µM	15µM	-
SMILES	TDP1 cell CPT	DT40 TDP1 no CPT	HT1080NT lethal	HT1080 IDH1KD tx	IL1B secr inh
COCCn1c(SCC(=O)Nc2cc(C)on2)nc2c([nH]c3ccccc32)c1=O	?	?	0	0	0
Cc1ccn2cc(-c3cccc(S(=O)(=O)N4CCCCC4)c3)nc2c1	0	0	0	0	0
Cc1cccc(C(=O)NNC(=O)c2ccccc2C)c1	0	0	0	0	0
CC(C)(C)C(=O)CSc1nnc(Nc2ccccc2)s1	0	0	0	0	0
O=C(N/N=C/c1c[nH]c2ccccc12)c1cccs1	0	0	0	0	0
CCOc1ccc(CCNC(=O)c2cc3c(-c4ccccc4F)nn(C)c3s2)cc1	0	?	-	-	-
CC(=O)c1ccc(OCc2cc(C(=O)N3CCCCC3c3cccnc3)no2)cc1 (centres undefined)	21µM	18µM	0	?	?
Cc1ccc(N/C(N)=N/c2nc(C)cc(N3CCCCC3)n2)c(C)c1	2.3µM	2.6µM	15µM	?	-103

Compound activity from PubChem.
